Source: the supplement of paper PMC11732987, “Enantioselective OTUD7B fragment discovery through chemoproteomics screening and high-throughput optimisation” (Communications Chemistry, 2025)

Assays:
Test in all cases: log2 ratio of Biotin-Ahx-Ub-VS probe labelling (fragment/DMSO); higher = less target engagement (more negative = stronger competition), active = hit call of the paper (q ≤ 0.05, log2 ratio ≤ -1)
Conditions in all cases: compound concentration: 200 uM; treatment time: 3 h
[1] = target: USP34 (UniProt Q70CQ2)
Method in brief: (§1)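 Labelling with Biotin-Ahx-Ub-VS (0.5 µM final, 1 h) followed a 3 h triplicate treatment of HEK293T lysate (495 µg per sample, Tris/CHAPS/IGEPAL buffer with protease inhibitors) with fragment at 200 µM or vehicle. Labelled DUBs were NeutrAvidin-enriched, digested with LysC and trypsin, and run by diaPASEF LC-MS/MS. The values, average log2 fragment/vehicle ratios by unpaired t-test, come from global-median-normalised Spectronaut label-free quantities. Proteins with ≥2 unique peptides were used.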

[2] = target: T1, USP36 (UniProt Q9P275)
T1 sequence (whole entry): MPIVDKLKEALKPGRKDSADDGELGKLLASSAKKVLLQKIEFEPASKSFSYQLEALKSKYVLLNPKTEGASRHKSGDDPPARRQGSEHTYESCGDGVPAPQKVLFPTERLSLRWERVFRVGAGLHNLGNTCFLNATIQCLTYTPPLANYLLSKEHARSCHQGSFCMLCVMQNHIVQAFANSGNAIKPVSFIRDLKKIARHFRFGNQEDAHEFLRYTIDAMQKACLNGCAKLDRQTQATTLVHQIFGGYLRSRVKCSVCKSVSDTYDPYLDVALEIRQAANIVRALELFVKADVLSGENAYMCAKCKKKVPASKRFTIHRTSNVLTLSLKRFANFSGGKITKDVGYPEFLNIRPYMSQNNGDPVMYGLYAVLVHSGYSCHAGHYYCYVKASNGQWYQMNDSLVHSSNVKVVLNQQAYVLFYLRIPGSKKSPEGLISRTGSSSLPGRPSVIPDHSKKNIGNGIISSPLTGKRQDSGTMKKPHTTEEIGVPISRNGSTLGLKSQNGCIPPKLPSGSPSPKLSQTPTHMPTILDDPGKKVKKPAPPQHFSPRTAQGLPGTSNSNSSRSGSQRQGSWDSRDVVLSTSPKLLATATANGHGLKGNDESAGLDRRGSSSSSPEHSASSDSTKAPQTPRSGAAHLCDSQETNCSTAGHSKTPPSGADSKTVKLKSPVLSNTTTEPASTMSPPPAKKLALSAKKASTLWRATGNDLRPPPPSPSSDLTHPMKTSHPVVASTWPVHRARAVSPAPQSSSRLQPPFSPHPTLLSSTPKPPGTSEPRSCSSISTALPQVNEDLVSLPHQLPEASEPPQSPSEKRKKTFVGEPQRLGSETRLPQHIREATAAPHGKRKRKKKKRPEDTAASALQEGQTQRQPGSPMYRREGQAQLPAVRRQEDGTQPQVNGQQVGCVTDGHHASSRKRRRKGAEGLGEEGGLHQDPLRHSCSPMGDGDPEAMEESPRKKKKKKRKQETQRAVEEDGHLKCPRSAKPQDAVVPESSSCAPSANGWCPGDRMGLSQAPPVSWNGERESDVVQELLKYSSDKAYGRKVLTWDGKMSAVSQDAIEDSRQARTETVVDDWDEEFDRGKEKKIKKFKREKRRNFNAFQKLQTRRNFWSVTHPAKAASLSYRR
Method in brief: as §1

[3] = target: T2, USP38 (UniProt Q8NB14)
T2 sequence (whole entry): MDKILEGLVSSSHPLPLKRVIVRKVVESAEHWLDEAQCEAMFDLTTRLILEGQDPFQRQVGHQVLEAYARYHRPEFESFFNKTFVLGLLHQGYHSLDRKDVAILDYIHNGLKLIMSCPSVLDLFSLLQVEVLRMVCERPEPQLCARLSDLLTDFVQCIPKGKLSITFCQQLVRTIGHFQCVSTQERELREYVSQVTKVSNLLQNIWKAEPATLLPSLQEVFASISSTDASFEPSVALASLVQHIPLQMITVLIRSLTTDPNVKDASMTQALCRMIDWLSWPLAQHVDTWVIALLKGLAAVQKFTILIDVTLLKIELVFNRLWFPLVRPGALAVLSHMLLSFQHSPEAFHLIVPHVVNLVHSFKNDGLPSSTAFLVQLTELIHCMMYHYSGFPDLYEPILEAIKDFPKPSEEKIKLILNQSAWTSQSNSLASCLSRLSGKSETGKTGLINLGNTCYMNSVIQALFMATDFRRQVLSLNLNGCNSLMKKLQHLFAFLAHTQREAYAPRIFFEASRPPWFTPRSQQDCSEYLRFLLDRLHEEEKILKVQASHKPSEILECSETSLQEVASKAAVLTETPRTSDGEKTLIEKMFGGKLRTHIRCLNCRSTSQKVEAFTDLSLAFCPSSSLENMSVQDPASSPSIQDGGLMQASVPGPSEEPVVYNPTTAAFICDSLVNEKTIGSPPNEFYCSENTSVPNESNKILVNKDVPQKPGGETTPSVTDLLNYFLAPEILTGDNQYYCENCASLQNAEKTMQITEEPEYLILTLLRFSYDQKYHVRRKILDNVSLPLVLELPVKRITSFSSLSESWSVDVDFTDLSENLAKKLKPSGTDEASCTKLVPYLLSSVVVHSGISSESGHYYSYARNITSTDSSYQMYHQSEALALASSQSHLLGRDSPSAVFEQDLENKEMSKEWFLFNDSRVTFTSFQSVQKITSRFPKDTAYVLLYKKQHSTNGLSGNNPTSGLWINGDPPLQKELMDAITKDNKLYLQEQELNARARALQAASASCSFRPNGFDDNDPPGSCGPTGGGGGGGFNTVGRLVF
Method in brief: as §1

[4] = target: T3, USP39 (UniProt Q53GS9)
T3 sequence (whole entry): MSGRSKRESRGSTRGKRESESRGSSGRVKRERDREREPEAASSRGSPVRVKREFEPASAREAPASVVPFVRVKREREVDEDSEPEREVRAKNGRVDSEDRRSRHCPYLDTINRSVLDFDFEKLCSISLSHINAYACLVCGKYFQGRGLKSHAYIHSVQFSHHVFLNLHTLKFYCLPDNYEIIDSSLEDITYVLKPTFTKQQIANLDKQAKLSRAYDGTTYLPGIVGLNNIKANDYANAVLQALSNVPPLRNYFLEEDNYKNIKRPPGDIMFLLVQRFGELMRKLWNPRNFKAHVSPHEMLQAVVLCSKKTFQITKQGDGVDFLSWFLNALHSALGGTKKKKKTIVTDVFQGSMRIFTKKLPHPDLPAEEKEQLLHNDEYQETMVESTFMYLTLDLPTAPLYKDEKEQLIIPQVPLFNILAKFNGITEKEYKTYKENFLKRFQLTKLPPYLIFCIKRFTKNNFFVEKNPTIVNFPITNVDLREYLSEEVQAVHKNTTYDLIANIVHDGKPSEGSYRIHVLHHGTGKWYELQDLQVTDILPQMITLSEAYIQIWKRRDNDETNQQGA
Method in brief: as §1

[5] = target: T4, USP4 (UniProt Q13107)
T4 sequence (whole entry): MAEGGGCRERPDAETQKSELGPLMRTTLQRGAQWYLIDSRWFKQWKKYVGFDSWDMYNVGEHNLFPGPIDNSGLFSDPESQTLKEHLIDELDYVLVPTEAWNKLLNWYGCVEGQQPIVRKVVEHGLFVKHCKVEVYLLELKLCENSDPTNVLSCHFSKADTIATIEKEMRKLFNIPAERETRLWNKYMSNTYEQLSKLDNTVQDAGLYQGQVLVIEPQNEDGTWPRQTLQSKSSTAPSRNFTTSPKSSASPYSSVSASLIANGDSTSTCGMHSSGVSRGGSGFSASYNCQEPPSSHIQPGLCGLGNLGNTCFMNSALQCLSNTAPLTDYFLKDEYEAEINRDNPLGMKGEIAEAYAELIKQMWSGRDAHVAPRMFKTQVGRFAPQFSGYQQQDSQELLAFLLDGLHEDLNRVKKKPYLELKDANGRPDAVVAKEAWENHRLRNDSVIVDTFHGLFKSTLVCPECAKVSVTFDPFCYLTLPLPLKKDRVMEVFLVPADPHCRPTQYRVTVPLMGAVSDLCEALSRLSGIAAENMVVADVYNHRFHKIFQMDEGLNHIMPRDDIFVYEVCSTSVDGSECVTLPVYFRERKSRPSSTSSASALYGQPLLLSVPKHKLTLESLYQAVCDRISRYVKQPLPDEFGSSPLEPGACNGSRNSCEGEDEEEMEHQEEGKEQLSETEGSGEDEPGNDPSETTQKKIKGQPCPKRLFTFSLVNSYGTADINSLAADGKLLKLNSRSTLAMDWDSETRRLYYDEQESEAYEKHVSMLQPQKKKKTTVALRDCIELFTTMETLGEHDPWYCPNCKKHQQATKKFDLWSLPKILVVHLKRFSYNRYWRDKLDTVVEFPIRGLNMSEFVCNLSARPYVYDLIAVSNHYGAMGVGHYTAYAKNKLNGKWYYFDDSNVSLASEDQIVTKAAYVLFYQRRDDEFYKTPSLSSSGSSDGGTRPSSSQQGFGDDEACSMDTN
Method in brief: as §1

Measured: log2 ratio of Biotin-Ahx-Ub-VS probe labelling

USP34, sequence (Q70CQ2 whole entry, the tested form may be a part): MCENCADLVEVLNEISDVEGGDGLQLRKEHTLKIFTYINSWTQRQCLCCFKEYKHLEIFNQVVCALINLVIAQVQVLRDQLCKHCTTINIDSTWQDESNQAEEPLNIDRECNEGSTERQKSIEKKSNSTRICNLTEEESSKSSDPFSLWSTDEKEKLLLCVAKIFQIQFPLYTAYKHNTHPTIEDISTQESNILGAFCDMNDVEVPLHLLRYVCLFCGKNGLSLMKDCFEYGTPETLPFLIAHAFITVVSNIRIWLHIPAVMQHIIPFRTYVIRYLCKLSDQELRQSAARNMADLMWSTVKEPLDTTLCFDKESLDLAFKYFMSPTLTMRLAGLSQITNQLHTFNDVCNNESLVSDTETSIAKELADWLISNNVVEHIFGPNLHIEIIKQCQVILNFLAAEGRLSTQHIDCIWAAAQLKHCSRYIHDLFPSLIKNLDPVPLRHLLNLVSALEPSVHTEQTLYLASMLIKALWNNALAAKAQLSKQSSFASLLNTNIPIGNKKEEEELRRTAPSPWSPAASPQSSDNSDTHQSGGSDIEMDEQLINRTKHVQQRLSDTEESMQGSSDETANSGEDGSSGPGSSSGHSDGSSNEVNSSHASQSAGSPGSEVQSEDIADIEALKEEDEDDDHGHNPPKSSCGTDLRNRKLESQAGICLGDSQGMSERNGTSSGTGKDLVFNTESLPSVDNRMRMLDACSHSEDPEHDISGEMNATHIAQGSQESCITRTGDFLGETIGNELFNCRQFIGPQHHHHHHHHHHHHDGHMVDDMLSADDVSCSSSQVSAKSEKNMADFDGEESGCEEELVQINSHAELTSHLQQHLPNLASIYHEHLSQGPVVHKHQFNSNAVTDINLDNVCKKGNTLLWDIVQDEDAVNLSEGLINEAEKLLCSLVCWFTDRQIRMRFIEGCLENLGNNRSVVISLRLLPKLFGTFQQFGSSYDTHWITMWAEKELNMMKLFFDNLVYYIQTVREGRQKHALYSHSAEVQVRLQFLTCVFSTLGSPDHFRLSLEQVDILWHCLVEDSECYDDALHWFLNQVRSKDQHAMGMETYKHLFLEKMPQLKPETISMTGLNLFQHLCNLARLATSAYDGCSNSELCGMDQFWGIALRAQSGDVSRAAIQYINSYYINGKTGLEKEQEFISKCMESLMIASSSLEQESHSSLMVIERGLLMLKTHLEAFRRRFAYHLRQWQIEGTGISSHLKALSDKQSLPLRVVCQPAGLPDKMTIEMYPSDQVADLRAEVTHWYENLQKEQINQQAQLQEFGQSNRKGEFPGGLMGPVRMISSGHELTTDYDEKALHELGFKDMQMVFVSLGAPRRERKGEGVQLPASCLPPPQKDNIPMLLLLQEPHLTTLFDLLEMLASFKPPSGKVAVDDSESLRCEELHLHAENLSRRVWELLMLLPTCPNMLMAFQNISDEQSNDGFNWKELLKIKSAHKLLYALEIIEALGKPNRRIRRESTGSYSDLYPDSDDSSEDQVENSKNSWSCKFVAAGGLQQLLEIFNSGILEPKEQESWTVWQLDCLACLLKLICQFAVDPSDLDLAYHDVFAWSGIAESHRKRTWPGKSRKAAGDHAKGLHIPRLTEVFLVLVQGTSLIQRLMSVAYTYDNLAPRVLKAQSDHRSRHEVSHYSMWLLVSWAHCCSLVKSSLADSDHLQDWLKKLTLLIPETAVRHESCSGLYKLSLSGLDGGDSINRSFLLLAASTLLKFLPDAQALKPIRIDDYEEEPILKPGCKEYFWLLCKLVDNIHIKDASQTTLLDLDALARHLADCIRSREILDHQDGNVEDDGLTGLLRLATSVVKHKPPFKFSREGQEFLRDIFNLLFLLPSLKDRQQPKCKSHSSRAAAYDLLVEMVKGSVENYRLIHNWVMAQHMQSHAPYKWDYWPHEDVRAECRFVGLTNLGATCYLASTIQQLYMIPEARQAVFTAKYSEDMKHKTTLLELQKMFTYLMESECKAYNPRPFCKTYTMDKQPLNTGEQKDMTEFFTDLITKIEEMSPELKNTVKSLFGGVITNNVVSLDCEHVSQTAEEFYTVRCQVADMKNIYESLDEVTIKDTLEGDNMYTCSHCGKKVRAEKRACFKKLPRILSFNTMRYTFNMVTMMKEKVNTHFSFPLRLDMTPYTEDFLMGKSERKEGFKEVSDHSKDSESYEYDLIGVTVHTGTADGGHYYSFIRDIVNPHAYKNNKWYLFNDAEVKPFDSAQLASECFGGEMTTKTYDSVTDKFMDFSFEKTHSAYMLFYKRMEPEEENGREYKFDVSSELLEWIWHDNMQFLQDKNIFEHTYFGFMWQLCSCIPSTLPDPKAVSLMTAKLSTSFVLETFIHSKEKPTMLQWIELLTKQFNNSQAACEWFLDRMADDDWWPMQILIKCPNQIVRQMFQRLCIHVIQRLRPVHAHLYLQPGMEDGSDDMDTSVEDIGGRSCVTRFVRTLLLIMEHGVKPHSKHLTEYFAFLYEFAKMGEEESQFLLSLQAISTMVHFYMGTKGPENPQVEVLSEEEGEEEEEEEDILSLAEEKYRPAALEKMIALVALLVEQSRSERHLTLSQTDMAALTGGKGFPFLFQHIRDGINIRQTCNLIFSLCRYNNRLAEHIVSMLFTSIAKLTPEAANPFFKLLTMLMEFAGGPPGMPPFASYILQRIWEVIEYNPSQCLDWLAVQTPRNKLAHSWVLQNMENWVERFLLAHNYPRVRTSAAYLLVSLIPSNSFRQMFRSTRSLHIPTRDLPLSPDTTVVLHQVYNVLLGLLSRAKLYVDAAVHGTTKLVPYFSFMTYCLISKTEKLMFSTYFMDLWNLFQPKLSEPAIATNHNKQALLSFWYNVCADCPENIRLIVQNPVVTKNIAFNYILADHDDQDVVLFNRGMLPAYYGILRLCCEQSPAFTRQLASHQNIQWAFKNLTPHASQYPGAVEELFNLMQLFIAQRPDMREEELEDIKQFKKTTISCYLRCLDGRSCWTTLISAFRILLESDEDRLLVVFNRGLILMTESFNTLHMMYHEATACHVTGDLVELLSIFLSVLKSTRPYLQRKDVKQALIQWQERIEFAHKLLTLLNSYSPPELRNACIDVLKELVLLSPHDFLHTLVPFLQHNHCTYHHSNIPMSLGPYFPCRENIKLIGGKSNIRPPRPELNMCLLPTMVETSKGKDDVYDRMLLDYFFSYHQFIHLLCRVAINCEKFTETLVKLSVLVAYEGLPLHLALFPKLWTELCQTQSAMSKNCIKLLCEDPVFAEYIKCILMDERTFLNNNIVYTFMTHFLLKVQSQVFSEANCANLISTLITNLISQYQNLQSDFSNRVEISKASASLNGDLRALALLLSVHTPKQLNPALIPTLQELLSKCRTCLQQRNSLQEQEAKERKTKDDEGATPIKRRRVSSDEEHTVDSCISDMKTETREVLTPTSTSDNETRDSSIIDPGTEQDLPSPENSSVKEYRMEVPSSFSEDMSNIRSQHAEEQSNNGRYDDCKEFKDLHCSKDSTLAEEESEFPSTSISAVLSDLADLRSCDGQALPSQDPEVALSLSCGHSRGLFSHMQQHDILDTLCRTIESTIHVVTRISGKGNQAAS

Cc1ccccc1CN(C)C(=O)CCl
inactive: [1] -0.547 | [2] -0.347 | [3] -0.741 | [4] -0.049 | [5] -0.831
